# Dicer inh = blocks human Dicer maturation of pre-miR-21; AID 1347074; Q9UPY3; cat-ELCCA pre-miR-21 Dicer processing, chemiluminescence; hits give high values; z-score at 25 µM; actives 6% (n = 47,000); in the data active = z-score above about 3, passing the limit was not always enough;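 also: higher signal means more uncleaved substrate so more Dicer inhibition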
# A number is an active result; . = inactive. Shown is part of a subset that was picked to be rich in hits.
SMILES,Dicer inh
COC(=O)C1=CC2C3C(=O)N(c4cc(Cl)cc(Cl)c4)C(=O)C3C1C1C(=O)N(c3cc(Cl)cc(Cl)c3)C(=O)C21 (stereo not given),.
Nc1c(-c2n[nH]c(=S)n2-c2ccc(Cl)cc2)sc2nnc(-c3ccccc3)c(-c3ccccc3)c12,.
Cn1c(SCc2n[nH]c(=S)n2Cc2ccccc2)nnc1-c1ccccc1,.
CCOC(=O)C(NC(=O)Nc1ccccc1)(Nc1cccc(C)c1)C(F)(F)F (stereo not given),.
Cc1nonc1NC(=O)Nc1ccncc1,.
COc1ccc(/C=N/NS(=O)(=O)c2ccc(Cl)cc2)cc1OC,3.5
CC(Oc1ccc2ccccc2c1I)C(=O)O (stereo not given),.
CN(NC(=O)c1ccccc1Cl)c1ncc(Cl)cc1C(F)(F)F,.
O=C(/C=C/Sc1c(Cl)cccc1Cl)c1ccc(Br)cc1,.
O=C(Nc1nc2n(n1)C(c1ccc(F)cc1)C=C(c1ccccc1)N2)c1cccs1 (stereo not given),.
CC(C)OC(=O)CSc1nc2ccccc2[nH]1,.
COc1ccc(-c2sc(/N=C/c3ccc(-c4ccccc4)cc3)c(C#N)c2C)cc1OC,.
OCC1c2ccccc2-c2ccccc21,.
O=C1c2oc3ccc(F)cc3c(=O)c2C(c2cccc(O)c2)N1Cc1ccc2c(c1)OCO2 (stereo not given),.
CCOC(=O)c1c(SC)nc2c(Cl)cccc2c1N(C)CCO,.
Cc1ccc2ccc(C(Nc3ccccn3)c3ccccc3)c(O)c2n1 (stereo not given),5.9
COc1ccccc1OCCC(=O)O,.
O=C(COc1ccccc1Br)Nc1ccc2c(c1)OCO2,.
CCOC(=O)NNC(=O)NCCCc1ccc2ccc3cccc4ccc1c2c34,.
CCOc1ccc(N=c2ssc(SC)c2-c2ccccc2)cc1,.
Cc1ccc(S(=O)(=O)NC(=O)N2CCCCC2)cc1,.
CCCCn1c(NCc2ccco2)nc2ccccc21,.
CCOC(=O)c1ccc([N+](=O)[O-])c(C)c1,.
OCC#CCSc1nnc(-c2cccc(Br)c2)o1,.
O=C(Cn1c(-c2cncs2)nc2ccccc21)Nc1ccccc1Cl,.
SMILES,Dicer inh
CCc1c(C)c2c(C)nn(-c3ccc(Br)cc3)c2oc1=O,.
O=C(COc1ccccc1)NC1CCSC1=O (stereo not given),3.4
CC(C)(C)c1ccc(-c2nnc(NC(=O)C(Cl)(Cl)Cl)s2)cc1,.
CC(ONC(=O)c1cc(C(F)(F)F)cc(C(F)(F)F)c1)C(=O)Nc1ccc(Cl)cc1 (stereo not given),.
COc1ccc(S(=O)(=O)N2CCN(Cc3ccsc3)CC2)cc1,.
Cc1nn(C(=O)c2sc3ccccc3c2Cl)c(C)c1Cl,.
O=C1C2ON(c3ccccc3)C(c3ccncc3)C2C(=O)N1c1cccc(Cl)c1 (stereo not given),.
Cc1c(CCN2CCOCC2)c(N2CCOCC2)n2c(nc3ccccc32)c1C#N,.
CCOC(=O)C(NC(=O)c1nn(-c2ccccc2)nc1C)C(=O)OCC,.
Cc1cc(C)nc(Nc2nc3ccccc3o2)n1,4.6
COc1cccc(C2c3c(oc4ccccc4c3=O)C(=O)N2c2ccccn2)c1 (stereo not given),.
COC(=O)c1sc(-c2ccc(Cl)cc2)cc1NC(=O)C(F)(F)F,.
CCCSC(=NCC)Nc1c(C)cccc1C,.
N#CCC(=O)NC(=O)Nc1ccc(F)cc1F,.
CCOC(=O)/C(C#N)=C/N1CCC(C(c2ccccc2)c2ccccc2)CC1,.
CCN(CC)CCn1c(NCc2ccc(N(C)C)cc2)nc2ccccc21,4.4
O=C(Nc1cccc(Cl)c1)c1nn2c(C(F)(F)F)cc(-c3ccco3)nc2c1Cl,3.98
Cc1ccccc1-c1nc2cc(N)ccc2o1,.
COc1ccc(Br)cc1C1SCCN1S(=O)(=O)c1cccc(C)c1 (stereo not given),.
Brc1ccc(CN2CCN(Cc3c[nH]c4ccccc34)CC2)cc1,.
CCCn1c(NCc2ccncc2)nc2ccccc21,.
CCc1c(OS(=O)(=O)c2ccc(C)cc2)c2ccccc2n(C)c1=O,.
CC(O)CN1CN=C(SCc2ccc(Cl)cc2)NC1 (stereo not given),.
C=CCSc1n[nH]c(=O)n1-c1ccc(OCc2ccccc2)cc1,.
COc1ccc(O)c(C2=NN3C(C2)c2cccc(OC)c2OC3c2cccs2)c1 (stereo not given),3.49
SMILES,Dicer inh
Cc1ccc(S(=O)(=O)N/N=C/c2ccc(Cl)cc2)cc1,.
O=C(O)/C=C\C(=O)NCCC1=CCCCC1,.
COc1ccc(-n2c(-c3cc(-c4ccccc4)sc3N)n[nH]c2=S)cc1,5.42
Cc1cccc2nc(CSc3nnnn3-c3ccccc3)cn12,6.5
CN(C(=O)Nc1cc(Cl)cc(Cl)c1)C1CCCCC1,.
O=[N+]([O-])c1cc(C(F)(F)F)ccc1Oc1ccc(Cl)cc1Cl,.
CNC(=S)N(C)NC(=S)Nc1ccc(OC)c(OC)c1,.
CCOc1ccc(C2C(C(=O)OCc3ccc(OC)cc3)=C(C)NC3=C2C(=O)CC(C)(C)C3)cc1 (stereo not given),.
CC1=C(C(=O)OC2CCCCC2)C(c2ccccc2C)C2=C(CCCC2=O)N1 (stereo not given),.
CN(Cc1ccccc1)C(=S)Nc1ccc(Cl)cc1,.
CC(=O)Oc1ccc2oc3c(c2c1)C(=O)CCC3,4.8
O=C(NNc1cc(C(F)(F)F)ccn1)c1cccc(C(F)(F)F)c1,.
Cc1nn(-c2ccccc2)cc1/C=N/NC(=O)CN1c2ccccc2Sc2ccccc21,.
CCOC(=O)c1cc(C)nc(N2CCCCC2)c1C#N,.
Cc1ccc2c(c1)C(O)(CC(=O)c1ccc3c(c1)OCCO3)C(=O)N2 (stereo not given),.
COc1ccc2c(c1)c(=O)oc1c(C)c3occ(-c4ccc(F)cc4)c3cc12,.
CC(=O)Cn1cnc2c(nnn2Cc2ccccc2Cl)c1=O,.
CCOC(=O)c1nnc2cc(-c3cccs3)sc2n1,.
C=CCc1c(C)nc(SC)nc1Nc1ccc(C)cc1,5.7
CN(C)CCN1C(=O)C(O)=C(C(=O)c2cccs2)C1c1ccncc1 (stereo not given),4.1
O=C1CC(c2ccc3c(c2)OCO3)c2c(-c3ccccc3)nn(-c3ccccc3)c2N1 (stereo not given),.
O=C(Nc1ccc(F)cc1)Nc1nc(-c2ccc(F)c(F)c2)cs1,3.04
OCCCNC(=S)Nc1cc(Cl)ccc1Cl,.
O=C(c1ccncc1)N(c1ccc2oc(=O)sc2c1)S(=O)(=O)c1cccs1,5.5
C=CCn1c(SCC)nc2c(c1=O)C1(CCCC1)Cc1ccccc1-2,.
SMILES,Dicer inh
Cn1ccnc1S(=O)(=O)/C(C#N)=C/c1ccc2c(c1)OCO2,.
COc1cc(C2c3c(oc4ccccc4c3=O)C(=O)N2c2ccccn2)ccc1OCCC(C)C (stereo not given),3.45
O=c1cc(C(F)(F)F)[nH]n1-c1ccccc1,.
CCOC(=O)CCc1c(CC(=O)OCC)c[nH]c1/C=N/O,16.1
Cc1ccc(C2OC3(C(=O)c4ccccc4C3=O)C3C(=O)N(Cc4ccccc4)C(=O)C23)cc1 (stereo not given),.
CC12CN3CC(C)(CN(C1)C3c1ccc(O)cc1O)C2 (stereo not given),.

# Compound activity from PubChem BioAssay.
